Experimental data taken from PubChem BioAssay (NCATS).
Several values for one entry are separate records, joined by “and”; a condition that tells them apart may be missing. Equal entries are not always repeated. Results filed as inconclusive are left out. Activity calls are given as the source filed them. Unless noted, the call rests on the fitted dose curve; in most records, active means well fitted curve in the direction sought with a large enough effect; inconclusive means small, poorly fitted or top-dose-only effect, or another doubt; inactive means no such curve, though single readings can be large; an effect the other way counts as inactive or inconclusive.

Experiments:
[1] = target: Peroxisome proliferator-activated receptor gamma (Homo sapiens) (UniProt P37231); test: qHTS assay for small molecule agonists of peroxisome proliferator-activated receptor gamma signaling (AID 588536; active means well fitted curve in the direction sought with a large enough effect in the signal ratio, with a control signal flat, not every such curve was filed as active; the % refers to the signal ratio;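 further: 0% = DMSO basal wells and 100% = rosiglitazone at 2 µM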)
Summary of the method: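 Test agents, titrated, stimulated HEK293 UAS-bla cells overnight (16 h, 37 C). Substrate CCF4 was then added for two hours at room temperature before fluorescence reading.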

[2] = target: Vitamin D3 receptor (Homo sapiens) (UniProt P11473); test: qHTS assay for small molecule antagonists of vitamin D receptor signaling (AID 588541; calls by dose curve; further: potency means the concentration at half of the fitted maximal effect)
Summary of the method: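 Antagonist-mode beta-lactamase reporter assay: HEK293T VDR-UAS-bla cells were exposed to titrated compound alongside 1-alpha,25-dihydroxyvitamin D3 at 3 nM final for 16 h. Values were normalized to the 50 nM agonist control and DMSO basal, with IC50 and efficacy from Hill equation fits.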

[3] = target: Vitamin D3 receptor (Homo sapiens) (UniProt P11473); test: qHTS assay for small molecule agonists of vitamin D receptor signaling (AID 588543; calls by dose curve;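 further: 0% = DMSO basal and 100% = reference agonist control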)
Summary of the method: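 Reporter cells (HEK293T, VDR-UAS-bla) were seeded in medium with 2% charcoal-stripped serum and incubated 5 h, then compounds in concentration series were added for 16 h at 37 °C. Stimulation was scaled between DMSO basal and 50 nM 1α,25-dihydroxyvitamin D3.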

[4] = qHTS assay for small molecule agonists of retinoid X receptor alpha signaling (AID 588544; calls by dose curve; further: potency means the concentration at half of the fitted maximal effect); details: HEK293T RXRa-UAS-bla, beta-lactamase reporter, 18 h; 530 nm emission
[5] = target: Retinoic acid receptor RXR-alpha (Homo sapiens) (UniProt P19793); test: as above
[6] = target: Thyroid hormone receptor beta (Homo sapiens) (UniProt P10828); test: qHTS assay for small molecule agonists of thyroid hormone receptor beta signaling (AID 588545; calls by dose curve)
Summary of the method: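 In this cell-based screen, titrated compounds act on HEK 293 cells held in medium with 2% charcoal/dextran FBS, NEAA and pyruvate for 18 hrs at 37 C. Responses are expressed relative to T3 (10 nM) as 100% and basal DMSO as 0%.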

[7] = qHTS assay for small molecule antagonists of retinoid X receptor alpha signaling (AID 588546); details: HEK293T RXRa-UAS-bla, beta-lactamase ratio, antagonist mode; measured here: W530 green channel, cytotoxicity proxy;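 further: cells stimulated with 9-cis-retinoic acid as agonist; on the % scale 0 is the no-effect control and ±100 the full control effect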
Summary of the method: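 Beta-lactamase reporter inhibition, read as CCF4 fluorescence ratio (ex 405, em 460/530 nm) after 2 h at RT. HEK293T UAS-bla cells, 2500/well, were stimulated with 9-cis-RA at 500 or 100 nM final alongside test compound for 18 h at 37 C.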

[8] = target: Thyroid hormone receptor beta (Homo sapiens) (UniProt P10828); test: qHTS assay for small molecule antagonists of thyroid hormone receptor beta signaling (AID 588547; active means well fitted inhibition curve with a large enough effect in the signal ratio, with a control signal flat, not every such curve was filed as active; the % refers to the signal ratio;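 further: cells stimulated with 0.4 nM T3 agonist during compound exposure; series mostly up to about 77 µM; on the % scale 0 is the no-effect control and ±100 the full control effect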); details: TR-UAS-bla HEK293, beta-lactamase ratio, antagonist mode, 18 h
Summary of the method: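 Inhibition of T3-driven (0.4nM final) beta-lactamase reporter activity was measured over 0.59 nM to 92 uM compound after 18 h at 37 C. The cells were GripTite HEK293 TR-UAS-bla in charcoal/dextran-stripped serum, with CCF4 ratio read-out and IC50 from Hill fits.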

[9] = target: Voltage-gated inwardly rectifying potassium channel KCNH2 (Homo sapiens) (UniProt Q12809); test: qHTS Assay for Small Molecule Inhibitors of the Human hERG Channel Activity (AID 588834);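 further: top concentration of the series differs between compounds; on the % scale 0 is the no-effect control and ±100 the full control effect; lower thallium flux fluorescence means stronger hERG block; nearly all actives have a fitted effect of over 50% in size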
Summary of the method: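 hERG-BacMam U2OS, 2000 cells/well; 0.7X FluxOR loading 1 hr RT dark; cpd ~10 min 37 °C; stim buffer; FDSS fluorescence 2 min @ 1 s; AC50 Hill fit.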

[10] = target: Luciferin 4-monooxygenase (Photinus pyralis) (UniProt P08659); test: Biochemical firefly luciferase enzyme assay for NPC (AID 624030);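 further: purified P. pyralis luciferase at 10 nM with luciferin and ATP substrate; series mostly up to about 59 µM; 0% = DMSO and -100% = full luciferase inhibition by PTC124 control; nearly all actives have a fitted effect of over 70% in size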
Summary of the method: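 Direct inhibition of firefly luciferase enzyme (10 nM final, 50 mM Tris Acetate) assessed by luminescence within 5 minutes. Percent activity scaled between DMSO and PTC124 positive control, with concentration-effect curves classified by fit quality and response.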

[11] = S16 Schwann cell viability assay (CellTiter-Glo assay) (AID 624031);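 further: cellular ATP luminescence as a viability measure; series mostly up to about 58 µM; plate controls were DMSO-treated cells for no effect and cell-free wells for full effect; nearly all actives have a fitted effect of over 70% in size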
Summary of the method: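 This viability control uses native rat S16 Schwann cells grown in DMEM plus 10% FBS. After a 24 h compound treatment at 37 °C, CellTiter-Glo luminescence reports ATP content, scaled against DMSO-treated and cell-free wells.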

[12] = S16 Schwann cell PMP22 intronic element firefly luciferase assay (AID 624032);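 further: series mostly up to about 58 µM; plate controls were DMSO for no effect and PTC124 positive control mean for full effect; nearly all actives have a fitted effect of over 30% in size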
Summary of the method: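 Luciferase reporter of PMP22 intronic-element expression in stably transfected S16 rat Schwann cells, read by ONE-Glo luminescence after 24 h compound exposure at 37 C. Activity scaled between DMSO (0%) and positive-control PTC124; concentration-effect curves quality-classified.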

[13] = S16 Schwann cell PMP22 intronic element beta-lactamase assay (AID 624044; calls by dose curve;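 further: 0% = DMSO and -100% = potassium clavulanate positive control; nearly all actives have a fitted effect of over 15% in size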)
Summary of the method: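 Rat S16 Schwann cells with beta-Lac driven by a PMP22 intronic element, compound-treated 24 h at 37 °C. LiveBLAzer FRET B/G read: 460 nm normalized to potassium clavulanate vs DMSO; 535 nm FRET as viability; concentration-effect curves classified.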

[14] = target: Glutaminase kidney isoform, mitochondrial (Homo sapiens) (UniProt O94925); test: qHTS for Inhibitors of Glutaminase (GLS): LOPAC Validation (AID 624146); further: nearly all actives have a fitted effect of over 60% in size; further: potency means the concentration at half of the fitted maximal effect
Summary of the method: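 Compounds were pin-transferred onto hKGA, after which L-glutamine (1 mM solution) and a detection mix of glutamate oxidase, HRP and Amplex Red were added. Initial and 30 min RT fluorescence reads were collected.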

[15] = qHTS of Trypanosoma Brucei Inhibitors: LOPAC Validation (AID 624147); further: 0% is about no effect
Summary of the method: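 Screened from lowest to highest concentration, compounds were pinned into TbPYK/substrate mixtures, and ADP (130 uM final) was added. Plates sat at room temperature for 45 min prior to Kinase-Glo Plus detection by luminescence.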

[16] = qHTS of Nrf2 Activators: LOPAC Validation (AID 624149); further: 0% is about no effect
Summary of the method: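 AREc32 cells carrying an ARE-driven firefly luciferase were grown overnight in OPTI-MEM with 5% FBS, then exposed to compounds for 24 hr at 37 deg C. Luciferase signal was read after 30 min with Steady-Glo at RT.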

[17] = HTS Assay for Allosteric Antagonists of the Human D2 Dopamine Receptor: Hit Validation in HTRF (AID 624455);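 further: stable D1 dopamine receptor cell line scored for blocking the D1 response; on the % scale 0 is the no-effect control and ±100 the full control effect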
Summary of the method: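 Hits were examined in an HTRF assay using cells stably expressing the D1 dopamine receptor, scoring inhibition of the D1-mediated response. The preceding primary screen tracked calcium flux after an EC80 dopamine addition in force-coupled, inducible Hek293 Trex D2 cells.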

Sequence of Voltage-gated inwardly rectifying potassium channel KCNH2 (Homo sapiens) (Q12809 whole entry, looked up): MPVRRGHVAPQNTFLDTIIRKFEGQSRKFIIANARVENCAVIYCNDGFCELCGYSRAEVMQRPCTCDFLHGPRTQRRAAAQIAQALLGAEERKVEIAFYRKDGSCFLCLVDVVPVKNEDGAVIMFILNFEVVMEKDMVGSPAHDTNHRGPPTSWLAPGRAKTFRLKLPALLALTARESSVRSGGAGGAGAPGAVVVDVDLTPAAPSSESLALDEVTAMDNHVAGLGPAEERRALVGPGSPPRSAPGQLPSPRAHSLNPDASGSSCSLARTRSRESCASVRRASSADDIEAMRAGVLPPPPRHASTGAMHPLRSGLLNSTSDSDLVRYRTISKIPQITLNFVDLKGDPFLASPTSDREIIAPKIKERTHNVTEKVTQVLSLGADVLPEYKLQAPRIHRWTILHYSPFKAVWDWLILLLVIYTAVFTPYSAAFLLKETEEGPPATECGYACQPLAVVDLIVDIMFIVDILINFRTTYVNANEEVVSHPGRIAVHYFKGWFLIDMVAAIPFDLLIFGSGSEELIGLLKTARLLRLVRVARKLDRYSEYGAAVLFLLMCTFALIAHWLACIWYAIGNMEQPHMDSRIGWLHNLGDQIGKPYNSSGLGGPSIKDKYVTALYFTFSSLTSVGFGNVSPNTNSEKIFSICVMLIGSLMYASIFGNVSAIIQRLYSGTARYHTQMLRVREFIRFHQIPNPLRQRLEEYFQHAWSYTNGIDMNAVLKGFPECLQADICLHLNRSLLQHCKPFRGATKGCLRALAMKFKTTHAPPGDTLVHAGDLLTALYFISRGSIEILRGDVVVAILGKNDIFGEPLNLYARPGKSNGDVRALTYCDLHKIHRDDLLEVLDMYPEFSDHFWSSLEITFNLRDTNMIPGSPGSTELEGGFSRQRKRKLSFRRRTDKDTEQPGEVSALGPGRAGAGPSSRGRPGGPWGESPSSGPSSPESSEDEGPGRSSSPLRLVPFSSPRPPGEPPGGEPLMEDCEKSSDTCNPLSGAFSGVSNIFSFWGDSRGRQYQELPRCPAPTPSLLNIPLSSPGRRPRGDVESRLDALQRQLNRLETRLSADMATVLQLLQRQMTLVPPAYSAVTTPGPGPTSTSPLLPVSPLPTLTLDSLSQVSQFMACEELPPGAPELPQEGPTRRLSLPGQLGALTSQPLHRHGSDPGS
Sequence of Vitamin D3 receptor (Homo sapiens) (P11473 whole entry, looked up): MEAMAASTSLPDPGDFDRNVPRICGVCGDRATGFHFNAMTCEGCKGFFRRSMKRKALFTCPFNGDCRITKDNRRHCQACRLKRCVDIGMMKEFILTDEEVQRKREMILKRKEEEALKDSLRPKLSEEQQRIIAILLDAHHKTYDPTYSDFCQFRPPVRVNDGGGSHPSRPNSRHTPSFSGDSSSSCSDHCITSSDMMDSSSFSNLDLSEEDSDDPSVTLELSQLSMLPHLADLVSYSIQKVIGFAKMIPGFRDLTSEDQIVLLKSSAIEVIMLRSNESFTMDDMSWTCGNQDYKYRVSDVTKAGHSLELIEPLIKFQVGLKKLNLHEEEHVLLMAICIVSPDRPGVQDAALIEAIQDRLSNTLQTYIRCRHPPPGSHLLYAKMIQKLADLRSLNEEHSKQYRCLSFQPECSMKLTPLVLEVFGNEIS
Sequence of Retinoic acid receptor RXR-alpha (Homo sapiens) (P19793 whole entry, looked up): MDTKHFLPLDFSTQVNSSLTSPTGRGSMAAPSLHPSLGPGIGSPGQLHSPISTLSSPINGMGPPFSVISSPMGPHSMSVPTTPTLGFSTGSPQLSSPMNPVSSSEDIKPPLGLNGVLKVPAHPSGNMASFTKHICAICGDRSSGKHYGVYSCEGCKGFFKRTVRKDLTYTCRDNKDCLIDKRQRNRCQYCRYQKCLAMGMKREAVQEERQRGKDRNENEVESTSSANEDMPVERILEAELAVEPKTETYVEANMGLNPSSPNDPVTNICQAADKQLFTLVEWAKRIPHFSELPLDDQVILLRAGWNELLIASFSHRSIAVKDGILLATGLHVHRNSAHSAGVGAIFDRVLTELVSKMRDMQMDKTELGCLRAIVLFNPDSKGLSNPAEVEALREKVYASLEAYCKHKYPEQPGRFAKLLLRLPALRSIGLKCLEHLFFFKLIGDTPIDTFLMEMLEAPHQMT
Sequence of Thyroid hormone receptor beta (Homo sapiens) (P10828 whole entry, looked up): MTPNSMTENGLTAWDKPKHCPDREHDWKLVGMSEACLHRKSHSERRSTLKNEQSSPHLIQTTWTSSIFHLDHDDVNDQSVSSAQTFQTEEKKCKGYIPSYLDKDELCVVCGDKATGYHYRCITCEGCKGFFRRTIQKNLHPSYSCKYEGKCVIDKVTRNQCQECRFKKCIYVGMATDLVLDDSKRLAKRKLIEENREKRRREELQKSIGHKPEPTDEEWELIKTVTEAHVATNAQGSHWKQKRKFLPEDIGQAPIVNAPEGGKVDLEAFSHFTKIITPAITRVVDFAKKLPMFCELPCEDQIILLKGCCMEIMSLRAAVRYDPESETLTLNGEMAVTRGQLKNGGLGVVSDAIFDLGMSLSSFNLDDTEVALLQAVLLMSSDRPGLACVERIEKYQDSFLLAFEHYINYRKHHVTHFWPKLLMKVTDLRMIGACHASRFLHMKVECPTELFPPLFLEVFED
Sequence of Glutaminase kidney isoform, mitochondrial (Homo sapiens) (O94925 whole entry, looked up, canonical isoform): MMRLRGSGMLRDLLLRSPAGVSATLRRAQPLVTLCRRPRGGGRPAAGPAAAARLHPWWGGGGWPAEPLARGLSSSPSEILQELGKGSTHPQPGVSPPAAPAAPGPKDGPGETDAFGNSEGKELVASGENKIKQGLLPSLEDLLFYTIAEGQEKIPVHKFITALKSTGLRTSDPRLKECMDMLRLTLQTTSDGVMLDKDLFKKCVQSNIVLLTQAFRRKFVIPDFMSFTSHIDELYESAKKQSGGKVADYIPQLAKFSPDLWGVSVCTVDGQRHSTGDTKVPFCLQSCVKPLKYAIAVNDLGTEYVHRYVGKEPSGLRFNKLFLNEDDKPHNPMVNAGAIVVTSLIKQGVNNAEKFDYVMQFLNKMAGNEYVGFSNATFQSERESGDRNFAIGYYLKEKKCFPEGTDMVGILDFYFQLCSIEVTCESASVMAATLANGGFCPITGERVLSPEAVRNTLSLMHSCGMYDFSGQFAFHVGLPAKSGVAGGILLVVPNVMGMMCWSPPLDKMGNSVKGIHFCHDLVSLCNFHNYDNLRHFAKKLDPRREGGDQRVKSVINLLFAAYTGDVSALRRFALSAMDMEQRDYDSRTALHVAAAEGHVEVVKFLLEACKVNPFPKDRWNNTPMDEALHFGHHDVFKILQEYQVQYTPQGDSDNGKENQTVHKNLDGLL
Sequence of Luciferin 4-monooxygenase (Photinus pyralis) (P08659 whole entry, looked up): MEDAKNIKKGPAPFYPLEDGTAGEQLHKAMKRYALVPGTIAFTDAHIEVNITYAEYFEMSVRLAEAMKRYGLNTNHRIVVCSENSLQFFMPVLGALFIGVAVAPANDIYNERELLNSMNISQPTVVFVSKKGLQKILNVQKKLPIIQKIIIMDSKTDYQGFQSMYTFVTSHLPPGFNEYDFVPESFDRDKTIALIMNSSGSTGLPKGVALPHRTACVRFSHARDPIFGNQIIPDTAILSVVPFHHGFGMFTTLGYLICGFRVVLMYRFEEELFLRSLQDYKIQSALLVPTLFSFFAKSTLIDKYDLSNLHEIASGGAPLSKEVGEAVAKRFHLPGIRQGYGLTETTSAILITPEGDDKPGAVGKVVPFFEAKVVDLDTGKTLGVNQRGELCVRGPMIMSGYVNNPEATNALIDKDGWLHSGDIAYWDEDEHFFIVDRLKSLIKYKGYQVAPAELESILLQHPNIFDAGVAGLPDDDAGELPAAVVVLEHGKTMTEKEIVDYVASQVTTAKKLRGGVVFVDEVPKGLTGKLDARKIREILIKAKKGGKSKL
Sequence of Peroxisome proliferator-activated receptor gamma (Homo sapiens) (P37231 whole entry, looked up): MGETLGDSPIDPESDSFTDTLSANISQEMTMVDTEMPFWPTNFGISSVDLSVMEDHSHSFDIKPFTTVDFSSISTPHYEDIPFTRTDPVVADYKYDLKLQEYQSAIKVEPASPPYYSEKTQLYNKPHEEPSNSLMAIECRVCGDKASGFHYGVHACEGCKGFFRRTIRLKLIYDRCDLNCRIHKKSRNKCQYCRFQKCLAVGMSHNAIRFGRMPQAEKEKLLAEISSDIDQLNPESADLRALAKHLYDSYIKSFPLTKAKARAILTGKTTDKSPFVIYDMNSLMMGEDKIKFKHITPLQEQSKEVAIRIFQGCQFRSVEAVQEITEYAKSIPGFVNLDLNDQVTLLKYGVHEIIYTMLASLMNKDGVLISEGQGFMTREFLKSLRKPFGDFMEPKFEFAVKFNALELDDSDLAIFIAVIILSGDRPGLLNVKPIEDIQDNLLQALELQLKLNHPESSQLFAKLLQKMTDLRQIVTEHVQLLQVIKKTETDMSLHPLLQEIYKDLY

CCC(C)(C)c1ccc(O)cc1
-6.99% and -5.65%: max response [7]
inactive: outcome [1] | Potency [2] | outcome [3] | Potency [5] | outcome [6] | activity change % (negative = inhibition) [8] 9.09% | Potency [9] | Potency [10] | outcome [11] | Potency [12]
-12.7% and -6.48%: max response [4]

O=C1c2ccccc2C(=O)c2ccccc21
-16.5%: max response [7]
-19.1%: max response [4]
active: Potency [5] 35.5 µM
inactive: outcome [1] | Potency [2] | outcome [3] | outcome [6] | activity change % (negative = inhibition) [8] -1.19% | Potency [9] | Potency [10] | outcome [11] | Potency [12]

NCCc1ccc(O)cc1
-3.57%: max response [4]
-9.48%: max response [7]
inactive: outcome [1] | Potency [5] | outcome [6] | activity change % (negative = inhibition) [8] -4.83% | Potency [9] | Potency [10] | outcome [11] | Potency [12] | outcome [13] | Potency [14] | outcome [15] | outcome [16]

CC(=O)NC1CCSC1=O (stereo not drawn)
inactive: Potency [9]

CCOC(=O)CC(SP(=S)(OC)OC)C(=O)OCC (stereo not drawn)
inactive: outcome [1] | Potency [2] | outcome [3] | Potency [5] | outcome [6] | activity change % (negative = inhibition) [8] -33.5% | Potency [9] | Potency [10] | outcome [11] | Potency [12]
5.59%: max response [4]
12.5% and 3.13% and -23.2%: max response [7]

CCCC(C)(COC(N)=O)COC(N)=O
-3.53%: max response [7]
inactive: outcome [1] | Potency [2] | outcome [3] | outcome [6] | activity change % (negative = inhibition) [8] 14.4% | Potency [9] | Potency [10] | outcome [11] | Potency [12] | outcome [13]

O=C(O)CCCc1ccc(N(CCCl)CCCl)cc1
15.5% and 20.9%: max response [4]
6.94% and -4.83%: max response [7]
inactive: outcome [1] | Potency [2] | outcome [3] | Potency [5] | outcome [6] | activity change % (negative = inhibition) [8] 16.9% and 14.1% | Potency [9] | Potency [10] | outcome [11] | Potency [14] | outcome [15] | outcome [16] | Potency [17]

CC1(C)C(C=C(Cl)Cl)C1C(=O)OC(C#N)c1cccc(Oc2ccccc2)c1 (stereo not drawn)
0.437%: max response [4]
inactive: outcome [3] | Potency [5] | outcome [6] | Potency [10]
-14.1%: max response [7]

Nc1nc(N)nc(NC2CC2)n1
inactive: Potency [5] | outcome [6] | activity change % (negative = inhibition) [8] -23% | Potency [9] | Potency [10] | outcome [11] | Potency [12]
-19.4%: max response [4]
-17.8%: max response [7]

O=C(O)/C=C\C(=O)O
inactive: Potency [9]

O=C(Oc1ccccc1)c1ccccc1O
23.5%: max response [4]
inactive: Potency [5]

Oc1ccc(Cl)cc1
inactive: outcome [1] | Potency [2] | outcome [3] | Potency [5] | outcome [6] | activity change % (negative = inhibition) [8] -0.268% | Potency [9] | Potency [10] | outcome [11] | Potency [12]
-11.6%: max response [4]
-7.58%: max response [7]

COC(=O)C(c1ccccc1)C1CCCCN1 (stereo not drawn)
inactive: outcome [1] | Potency [2] | outcome [3] | outcome [6] | activity change % (negative = inhibition) [8] 13% | Potency [9] | Potency [10] | outcome [11] | Potency [12] | outcome [13]
-4.37%: max response [7]

O=[N+]([O-])O[C@H]1CO[C@H]2[C@@H]1OC[C@H]2O[N+](=O)[O-]
inactive: Potency [9]

Nc1ccc([As](=O)(O)O)cc1
inactive: outcome [1] | Potency [2] | outcome [3] | Potency [5] | outcome [6] | activity change % (negative = inhibition) [8] 0.893% | Potency [9] | Potency [10] | outcome [11] | Potency [12] | outcome [13]
-10%: max response [4]
-13.3%: max response [7]

Nc1ccccc1C(=O)O
-3.98%: max response [4]
-6.42%: max response [7]
inactive: outcome [1] | Potency [2] | outcome [3] | Potency [5] | outcome [6] | activity change % (negative = inhibition) [8] 18% | Potency [9] | Potency [10] | outcome [11]

CC(C)c1cccc(C(C)C)c1O
-14.1%: max response [4]
2.4%: max response [7]
inactive: outcome [1] | Potency [2] | outcome [3] | Potency [5] | outcome [6] | activity change % (negative = inhibition) [8] -3.45% | Potency [9] | Potency [10] | outcome [11] | Potency [12] | outcome [13] | outcome [15] | outcome [16] | Potency [17]
active: Potency [14] 4.47 µM

O=C1c2ccccc2C(=O)C1C(=O)C(c1ccccc1)c1ccccc1
-10.9%: max response [7]
inactive: Potency [5] | outcome [6] | activity change % (negative = inhibition) [8] 3.48% | Potency [9] | Potency [10] | Potency [12] | outcome [13]
-20.8%: max response [4]

C[C@]12CCC(=O)C=C1CC[C@@H]1[C@@H]2CC[C@]2(C)C(=O)CC[C@@H]12
24.5%: max response [7]
inactive: outcome [1] | outcome [6] | activity change % (negative = inhibition) [8] 12.5% | Potency [9] | Potency [10] | outcome [11] | Potency [12] | outcome [13]

C[C@]1(O)CC[C@H]2[C@@H]3CCC4=CC(=O)CC[C@]4(C)[C@@]3(F)[C@@H](O)C[C@@]21C
17.9%: max response [7]
inactive: outcome [1] | Potency [5] | outcome [6] | activity change % (negative = inhibition) [8] 5.6% | Potency [9]
3.94%: max response [4]

CC(=O)N1CCN(c2ccc(OC[C@H]3CO[C@](Cn4ccnc4)(c4ccc(Cl)cc4Cl)O3)cc2)CC1
active: Potency [2] 44.7 µM

COP(=S)(OC)Oc1cc(Cl)c(Cl)cc1Cl
-2.58%: max response [4]
1.09%: max response [7]
inactive: outcome [1] | Potency [5] | outcome [6] | activity change % (negative = inhibition) [8] 19.2% | Potency [10]
